Reference: PubChem BioAssay

Biological target: Voltage-gated potassium channel subunit beta-2 (Rattus norvegicus) (UniProt P62483)
Test: KvBeta positive modulators, primary screen, biochemical, NADPH fluorescence (AID 623);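 also: fluorescence intensity change per second fitted from 20 to 320 s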
Conditions: Recombinant KvBeta, NADPH fluorescence decrease slope, 10 min; at 10 µM; hits give low values;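 active = NADPH fluorescence slope more negative than the mean of all samples by about 3 SD, 99.7% confidence; inactive = the rest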

Sequence of Voltage-gated potassium channel subunit beta-2 (Rattus norvegicus) (P62483 whole entry, looked up): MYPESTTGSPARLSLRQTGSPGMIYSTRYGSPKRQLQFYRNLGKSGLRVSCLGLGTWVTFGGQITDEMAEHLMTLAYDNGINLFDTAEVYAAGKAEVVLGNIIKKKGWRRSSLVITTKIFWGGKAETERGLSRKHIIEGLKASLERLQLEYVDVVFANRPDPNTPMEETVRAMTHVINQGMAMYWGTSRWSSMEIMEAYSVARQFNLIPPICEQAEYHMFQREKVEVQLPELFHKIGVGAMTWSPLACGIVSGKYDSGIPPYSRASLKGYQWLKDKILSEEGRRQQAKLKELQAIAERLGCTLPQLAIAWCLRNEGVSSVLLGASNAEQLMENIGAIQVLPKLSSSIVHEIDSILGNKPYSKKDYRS

NADPH fluorescence slope, inactive:
Cn1cc(CN2CCc3ccccc3C2)c2ccccc21 -0.000148
Cc1cc(C)n(-c2ccc(C(=O)Oc3ccc4c(c3)OCO4)cc2)n1 -2.1e-05
O=C(O)c1cccc(NS(=O)(=O)c2ccc3nnn(O)c3c2)c1 -5.1e-06
CN(Cc1ccccc1)C(=O)c1ccc2c(c1)OCO2 -2e-05
COc1cccc(C(=O)Nc2ccc(C)cc2)c1 4.6e-05
Cc1cc(NC(=O)CCOc2ccccc2)no1 -5e-05
CCCCOc1ccc(CSc2n[nH]c(C)n2)cc1 2.4e-05
COc1ccc(C)cc1NCc1cccc(OC)c1OC -2.7e-05
O=C(CSc1nc(-c2ccccc2)cs1)NC(=O)NCc1ccco1 3.1e-06
COC(=O)C1=C(C)C(c2cccs2)NC(=O)N1C (stereo not given) -2.3e-05
CCCn1c(N)c(C(=O)CSc2nnc(Cc3ccccc3)o2)c(=O)n(C)c1=O 0.00012
CC(C)NC(=O)CSc1nc2ccccc2n1-c1ccccc1 9.8e-06
CCCCNC(=O)Cn1c(=O)n(C)c2ccccc21 -6.8e-06
Cc1csc(NC(=O)C2CCCO2)n1 (stereo not given) -5.6e-05
COc1ccccc1OCCCCNCCO -3.7e-05
C/C(=C\c1ccco1)C1C(C#N)=C(N)OC2=C1C(=O)CC(C)(C)C2 (stereo not given) -6.3e-05
O=C(c1ccc(Cl)c(F)c1F)N1CCCC1 1.2e-05
CCC(C)(C)n1nnnc1C(c1cc2cc(C)ccc2[nH]c1=O)N1CCCC1 (stereo not given) 2.7e-05
NC(=O)CCS(=O)(=O)CCN1CCCCC1 4.4e-05
Cc1ccc(Cn2nnc(C(=O)Nc3cccc(C)c3C)c2N)cc1 2.2e-07
CSc1oc(-c2ccccc2)nc1S(=O)(=O)c1ccc(F)cc1 -3.1e-05
c1ccc(CN2CCN(CCCNc3ccc4nnc(-c5ccccc5)n4n3)CC2)cc1 -1.7e-05
Cc1cc(NC(=O)c2ccccc2)ncc1NC(=O)c1ccco1 2.5e-05
COc1ccc(Br)cc1C1N2CC3(C)CN1CC(C)(C2)C3=O (stereo not given) -0.000152
Clc1cccc(Nc2c3c(nc4ncnn24)CCC3)c1 -2.2e-07
